Assay outcomes from PubChem BioAssay.
T cruzi growth-1: inhibitors of T. cruzi proliferation; T. cruzi beta-gal in NIH3T3, GalScreen luminescence, 90 h; inhibition, % at 8.34 µM; 77,000 tested, 5.9% active; AID 624255;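 active means mean inhibition above about 93%, with at least 55% of replicates each passing it, limit read from the data, passing the limit was not always enough; inconclusive means only one of those two conditions holds; inactive means neither condition holds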
C diff HTS: C. difficile growth inhibition; Clostridium difficile clinical isolate growth, OD600, 24 h; active compounds read low; 86,000 tested, 0.25% active; growth activity, negative = inhibition, % at 16 µg/mL (by protocol);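 active means mean growth activity at or below -80% and every replicate also at or below -80%; inconclusive means mean at or below -80% but some replicate above -80%; inactive means mean growth activity above -80%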
Pf Dd2 inh: P. falciparum Dd2 growth inhibition. SYBR Green, 72 h; active compounds read low. activity change, % at 10 µM. 94,000 tested, 2.3% active. AID 1159554; in the data active means activity change below about -80%; inconclusive means no clear call, values can overlap the other calls
T cruzi growth-2: blocks T. cruzi growth in NIH3T3 host cells; AID 651739; 5,600 tested, 72% active; T. cruzi beta-gal in NIH3T3, GalScreen luminescence, 90 h; inhibition, % at 8.35 µM; shares compounds with T cruzi growth-1;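 active means mean replicate inhibition above about 95% and at least 55% of replicates individually reaching it, limit read from the data; inconclusive means only one of the two criteria is met; inactive means neither criterion is met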
T cruzi growth-3: inhibitors of T. cruzi proliferation. shares compounds with T cruzi growth-1. T. cruzi beta-gal in NIH3T3, GalScreen luminescence, 90 h. inhibition, % at 2.09 µM. 5,600 tested, 21% active. AID 651740;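 active means mean inhibition above about 95%, with at least 55% of replicates also reaching it, limit read from the data; inconclusive means meets just one of the two conditions; inactive means meets neither condition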
3T3 cytotox: NIH/3T3 (mouse) viability loss; NIH/3T3 viability, CellTiter-Glo ATP luminescence, 90 h; shares compounds with T cruzi growth-1; cytotoxicity (signal decrease), % at 8.35 µM; AID 651742; 5,600 tested, 14% active;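 active means mean signal decrease across replicates above about 35% based on untreated-well scatter, with enough replicates individually passing, limit read from the data; inconclusive means no rule stated though some were filed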
NIH3T3 tox 2: kills mouse NIH/3T3 fibroblasts; shares compounds with T cruzi growth-1; NIH/3T3 viability, CellTiter-Glo ATP luminescence, 90 h; inhibition, % at 24.9 µM; 5,600 tested, 56% active; AID 651744;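 active means mean loss of cell viability signal at or above a set limit, and enough replicates individually reaching it; inconclusive means meets only the mean limit or only the replicate share; inactive means meets neither condition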
Large screens that a line does not name were inactive (follow-up assays come after a bar, where shown). Only some compounds are listed: those with a hit (about 6.7% of all), similar ones and a draw of the others.

CCS(=O)(=O)N1CCCCN2[C@H](CO)[C@@H](c3ccc(-c4ccccc4)cc3)[C@@H]2C1	none
CN1[C@H](C(=O)Nc2ccccc2)[C@@H](CO)[C@@H]2Cn3c(ccc(-c4ccc(F)cc4)c3=O)[C@@H]21	T cruzi growth-1 active (no result: Pf Dd2 inh) | T cruzi growth-2 103 | T cruzi growth-3 inactive | 3T3 cytotox inactive | NIH3T3 tox 2 inactive
COc1ccc(S(=O)(=O)Nc2ccc3c(c2)C(=O)N([C@H](C)CO)C[C@@H](C)[C@H](CN(C)Cc2ccc4c(c2)OCO4)OCCCC[C@H](C)O3)cc1	T cruzi growth-1 inconclusive | T cruzi growth-2 108 | T cruzi growth-3 inactive | 3T3 cytotox inactive | NIH3T3 tox 2 105
C[C@@H]1CN([C@H](C)CO)S(=O)(=O)c2ccc(C#CCN(C)C)cc2O[C@@H]1CN(C)C(=O)C1CCC1	none
C[C@H]1CN([C@@H](C)CO)S(=O)(=O)c2ccc(C3=CCCCC3)cc2O[C@@H]1CN(C)C(=O)c1ccc(F)cc1	T cruzi growth-1 114.6 | T cruzi growth-2 110.2 | T cruzi growth-3 102.4 | 3T3 cytotox 47.0 | NIH3T3 tox 2 95.9
O=C(CN1CCOCC1)NCC[C@H]1CC[C@@H](NS(=O)(=O)c2ccc(Cl)cc2)[C@@H](CO)O1	none
O=C(C[C@H]1CC[C@H]2[C@@H](COC[C@H](O)CN2CC2CC2)O1)NCC1CC1	none
CC(C)NC(=O)Nc1ccc2c(c1)C(=O)N([C@H](C)CO)C[C@H](C)[C@H](CN(C)Cc1ccc(Cl)c(Cl)c1)OCCCC[C@@H](C)O2	none (no result: T cruzi growth-1, Pf Dd2 inh)
N#Cc1cccc(-c2ccc([C@@H]3[C@H]4CN(C(=O)Nc5ccc(F)cc5)CCCCN4[C@H]3CO)cc2)c1	none
COc1ccc(S(=O)(=O)N(C)C[C@H]2OCCCC[C@@H](C)Oc3ccc(NC(=O)Nc4ccc(C(F)(F)F)cc4)cc3C(=O)N([C@H](C)CO)C[C@@H]2C)cc1	none
C[C@H](CO)N1C[C@H](C)[C@@H](CN(C)C(=O)C2CCC2)Oc2cc(C#CCN(C)C)ccc2S1(=O)=O	T cruzi growth-1 105.6 | T cruzi growth-2 98.9 | T cruzi growth-3 inactive | 3T3 cytotox inactive | NIH3T3 tox 2 inactive
COCC#Cc1ccc2c(c1)O[C@@H](CN(C)C)[C@H](C)CN([C@@H](C)CO)S2(=O)=O	none
COc1ccccc1CNC(=O)C[C@@H]1CC[C@@H]2[C@H](COC[C@@H](O)CN2Cc2cccc(-c3ccncc3)c2)O1	none (no result: Pf Dd2 inh)
C[C@@H]1CCCCO[C@@H](CN(C)Cc2ccc3c(c2)OCO3)[C@@H](C)CN([C@@H](C)CO)C(=O)c2cc(NC(=O)Nc3ccc(F)cc3)ccc2O1	T cruzi growth-1 98 | T cruzi growth-2 110 | T cruzi growth-3 inactive | 3T3 cytotox inactive | NIH3T3 tox 2 inactive
C[C@H]1CCCCO[C@@H](CN(C)C(=O)Nc2ccccc2)[C@@H](C)CN([C@@H](C)CO)C(=O)c2cc(NC(=O)Nc3ccccc3)ccc2O1	T cruzi growth-1 inconclusive | T cruzi growth-2 110 | T cruzi growth-3 inactive | 3T3 cytotox inactive | NIH3T3 tox 2 inactive
O=C(Nc1ccccc1)N1CCCCN2[C@@H](CO)[C@@H](c3ccc(-c4ccncc4)cc3)[C@@H]2C1	T cruzi growth-1 inconclusive | T cruzi growth-2 inactive | T cruzi growth-3 inactive | 3T3 cytotox inactive | NIH3T3 tox 2 inactive
C[C@@H]1CN([C@@H](C)CO)C(=O)c2c(c3ccccc3n2C)-c2ccccc2CO[C@@H]1CN(C)S(=O)(=O)c1ccccc1F	none
O=C(NC1CCC1)[C@H]1[C@H](CO)[C@H]2Cn3c(ccc(-c4ccc(F)cc4)c3=O)[C@@H]1N2Cc1cocn1	none (no result: T cruzi growth-1)
CO[C@@H]1CN(C)C(=O)c2cc(NC(=O)c3nc4ccccc4s3)ccc2OC[C@@H](C)N(Cc2cncnc2)C[C@@H]1C	none (no result: C diff HTS)
COc1ccc(NC(=O)N2CCCCN3[C@H](CO)[C@H](c4ccc(C5=CCCCC5)cc4)[C@@H]3C2)cc1	T cruzi growth-1 114 | T cruzi growth-2 110 | T cruzi growth-3 inactive | 3T3 cytotox inactive | NIH3T3 tox 2 81
C[C@H]1CN([C@@H](C)CO)C(=O)c2cccc(NC(=O)Nc3ccc4c(c3)OCO4)c2O[C@@H]1CN(C)C(=O)NC1CCCCC1	none
OC[C@@H]1[C@H](c2ccc(-c3cccc(F)c3)cc2)[C@H]2CN(Cc3cncnc3)CCCCN12	T cruzi growth-1 95.6 | T cruzi growth-2 inactive | T cruzi growth-3 inactive | 3T3 cytotox inactive | NIH3T3 tox 2 102.1
